Out of some 310,000 compounds screened, about 14,000 (4.5%) showed an effect of 50% or more. The effect is printed as a negative number. For the sample, strong results were picked, then their nearest neighbours and some compounds at random.
These molecules were tested against human ether-à-go-go-related gene (hERG) potassium channel (human, UniProt Q12809) (assay: primary screen, population patch clamp on CHO cells stably expressing hERG; higher = less effect of the substance).
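Also: peak tail current of the secondary pulse compared with the same well before compound.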

Chain of human ether-à-go-go-related gene (hERG) potassium channel (Q12809 whole entry, looked up): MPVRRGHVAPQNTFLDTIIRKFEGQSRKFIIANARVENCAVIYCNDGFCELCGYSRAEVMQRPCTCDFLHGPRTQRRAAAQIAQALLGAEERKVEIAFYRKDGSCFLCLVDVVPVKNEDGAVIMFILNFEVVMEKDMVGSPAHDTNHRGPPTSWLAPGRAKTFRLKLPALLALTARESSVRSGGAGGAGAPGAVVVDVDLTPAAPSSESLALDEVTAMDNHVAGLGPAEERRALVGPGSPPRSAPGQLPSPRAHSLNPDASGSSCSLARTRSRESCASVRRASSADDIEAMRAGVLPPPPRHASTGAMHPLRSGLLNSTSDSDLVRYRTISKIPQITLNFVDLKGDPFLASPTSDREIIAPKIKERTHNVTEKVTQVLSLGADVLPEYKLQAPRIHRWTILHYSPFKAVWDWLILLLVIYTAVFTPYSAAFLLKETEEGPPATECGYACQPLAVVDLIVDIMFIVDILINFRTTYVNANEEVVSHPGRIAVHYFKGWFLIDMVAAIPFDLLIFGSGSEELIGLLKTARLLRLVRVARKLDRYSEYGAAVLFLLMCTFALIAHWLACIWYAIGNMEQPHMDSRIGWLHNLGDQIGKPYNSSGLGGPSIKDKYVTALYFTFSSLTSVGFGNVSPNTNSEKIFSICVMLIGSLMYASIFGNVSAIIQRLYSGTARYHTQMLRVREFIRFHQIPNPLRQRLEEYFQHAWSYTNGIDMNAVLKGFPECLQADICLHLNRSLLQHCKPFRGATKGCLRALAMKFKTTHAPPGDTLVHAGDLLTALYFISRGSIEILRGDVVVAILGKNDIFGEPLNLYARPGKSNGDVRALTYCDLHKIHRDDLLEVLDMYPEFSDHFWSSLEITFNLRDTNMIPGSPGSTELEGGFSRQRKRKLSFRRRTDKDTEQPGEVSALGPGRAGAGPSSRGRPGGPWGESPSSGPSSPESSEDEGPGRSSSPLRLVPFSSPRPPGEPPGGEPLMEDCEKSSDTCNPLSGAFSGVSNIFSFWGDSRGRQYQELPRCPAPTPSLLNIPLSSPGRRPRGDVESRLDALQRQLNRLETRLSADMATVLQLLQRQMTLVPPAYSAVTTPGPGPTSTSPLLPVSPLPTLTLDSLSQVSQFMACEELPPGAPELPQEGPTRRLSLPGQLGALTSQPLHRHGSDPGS

| SMILES | hERG current change (%, negative = inhibition) at 10uM |
| --- | --- |
| O=C(c1ccc(Cl)c(S(=O)(=O)N2CCCC2)c1)N1CCN(c2ccccc2F)CC1 | -20.6% |
| CC(Nc1ncnc2sccc12)c1ccccc1 (stereo not shown) | -29.8% |
| Cc1ccccc1/C=C\c1nc2ccccc2c(=O)[nH]1 | 10.5% |
| CN(C)CCN(C)Cc1ccccc1Sc1cccc2ccccc12.Cl | -65.3% |
| Cc1cc(C)cc(CC2CC(=O)N(c3cc(C)on3)C2=O)c1 (stereo not shown) | 0.808% |
| COc1ccc(CCNC(=O)c2ccc(CN3CCC(Cc4ccccc4)CC3)cc2)cc1 | -15.6% |
| CCn1c(Cc2ccccc2)nnc1SCC(=O)OC(C)C | 0.117% |
| Cc1cccc(C(C)(C)C)c1OCCOCCN1CCCC1 | -20.6% |
| O=C(CNC(=O)c1ccc(S(=O)(=O)N2CCCC2)cc1)N/N=C/c1ccc(Cl)cc1Cl | -3.34% |
| CCCN(C(=O)c1cn(-c2ccccc2)nc1-c1ccc(OC)cc1)C1CCS(=O)(=O)C1 (stereo not shown) | -22.8% |
| Cn1c(C(=O)NCCCN2CCN(c3cccc(Cl)c3)CC2)cc2c(=O)n(C)c3ccccc3c21 | 9.13% |
| COc1ccc(CCNC(=O)c2ccc(CS(=O)Cc3ccc(Cl)cc3)o2)cc1OC (stereo not shown) | -26.7% |
| COc1ccc(CCC(=O)NCCS(=O)(=O)N2CCN(c3ccccc3F)CC2)cc1 | -63.2% |
| O=C(NC(=O)c1ccccc1)Nc1ccccc1O | 14.7% |
| Clc1ccc(CN2CCN(c3ncccn3)CC2)cc1 | -4.03% |
| C[C@@H](C(=O)NCc1ccc(S(C)(=O)=O)cc1)[C@@H]1C[C@@]1(C)[C@@H](NC(=O)OCc1ccccc1)c1ccccc1 | -75.1% |
| COc1ccc(-n2c(-c3ccc(Br)cc3)n[nH]c2=S)cc1 | 13.3% |
| CCCCCOC(=O)C1=C(C)NC(=O)NC1c1ccc(OC)cc1 (stereo not shown) | 5.95% |
| COc1ccc(N2CCN(C(=O)c3cccc(Cn4cc(Cl)cn4)c3)CC2)cc1 | -48% |
| COCCCn1c(SCC(=O)O)nc2cc(OC)c(OC)cc2c1=N | 9.07% |
| COc1cccc(CC(=O)OC(C)C(=O)NCc2ccc3c(c2)OCO3)c1 (stereo not shown) | -3.97% |
| Br.COc1ncnc2c1N=C1CC(C)(C)CC(N)=C1S2 | -10.4% |
| N#Cc1ccc(OCC(=O)Nc2ccc3[nH]c(=O)[nH]c3c2)cc1 | -4.57% |
| Cc1cccc(CN2C3=NCCCN3c3ccccc32)c1.Cl | -57.4% |
| O=C(COC(=O)CCCN1C(=O)c2cccc3cccc(c23)C1=O)Nc1ccc(Cl)cc1 | 3.07% |

| SMILES | hERG current change (%, negative = inhibition) at 10uM |
| --- | --- |
| CCc1ccc2oc(C(=O)NCC(c3ccc(OC)cc3)N3CCCCC3)c(C)c2c1 (stereo not shown) | -3.57% |
| CCCCSc1nnc(-c2ccccc2)c2ccccc12 | -37.3% |
| COc1cccc(NC(=S)N(CCCN2CCCC2)Cc2cccn2Cc2ccc(Cl)cc2)c1 | -41.2% |
| Cc1ccc(C2CC(=O)C(C=NCCN3CCN(C(=S)Nc4ccccc4)CC3)=C(O)C2)cc1 (stereo not shown) | -26.4% |
| O=S1(=O)N(Cc2ccccc2F)CCCN1Cc1c(F)cccc1Cl | 7.29% |
| CC(=O)c1sc(NC(=O)CCOc2ccccc2)nc1C | 5.9% |
| CCCCn1c(N)c(N(CCOC)C(=O)CSCc2ccc(C)cc2)c(=O)[nH]c1=O | 13.4% |
| CCOc1ccc(-c2csc(NC(=O)C3CCCO3)n2)cc1 (stereo not shown) | 4.35% |
| O=C(NCc1ccc(Cl)cc1)NCC(F)(F)F | 7% |
| CCN(CC)CCNC(=O)CCn1nc(-c2ccc(Cl)cc2)ccc1=O | -34.4% |
| CC1CCN(c2nc3ccccc3nc2C(C#N)C(=O)OC2CCCCC2)CC1 (stereo not shown) | 11.3% |
| O=C(O)C1CCCCC1C(=O)Nc1cc(Cl)ccc1Cl (stereo not shown) | 10.3% |
| CCc1ccc(OCC(=O)Nc2cc(S(=O)(=O)CC)ccc2O)cc1 | -0.287% |
| CC1CN(CCc2ccccc2)c2nc3c(c(=O)n(C)c(=O)n3C)n2C1 (stereo not shown) | -33.9% |
| c1ccc2c(c1)NC1(CCCC1)n1c-2nc2ccccc21 | -9.46% |
| O=C(CN1CCN(Cc2ccccc2)C1=O)NCc1cccs1 | 1.2% |
| Cc1ccc(C(OCCN(C)C)c2cccc(C(F)(F)F)c2)cc1.O=C(O)/C=C\C(=O)O (stereo not shown) | -58.6% |
| COc1ccc(-c2cc(C#N)nc(N3CCN(C)CC3)n2)cc1 | -42.5% |
| OCCN1CCN(CCCN2c3ccccc3Sc3ccc(Cl)cc32)CC1 | -49.3% |
| COc1cc(OC)cc(C(=O)NC(C)c2cnn(-c3ccccc3C)c2C)c1 (stereo not shown) | -1.48% |
| Cl.O=C(Nc1cccc(Cl)c1)NC1CCN(C2CCCCC2)C1 (stereo not shown) | -56.6% |
| CCc1nnc(NC(=O)C2CC(=O)N(CCc3ccc(F)cc3)C2)s1 (stereo not shown) | 4.54% |
| CCN1CC(CN(C)Cc2nc(-c3cccs3)no2)CC1=O (stereo not shown) | 3.65% |
| Cn1c2c(c(=O)n(C)c1=O)C(c1ccc(Br)cc1)Nc1ccccc1O2 (stereo not shown) | -19.4% |
| CCN1CCN(C(=O)N(c2ccccc2)c2ccccc2)CC1 | 11.9% |

| SMILES | hERG current change (%, negative = inhibition) at 10uM |
| --- | --- |
| Cc1ccc(OCCCN2CCCC2)c(C)c1.O=C(O)C(=O)O | -27.2% |
| OC(CN1CC=C(c2ccccc2)CC1)c1ccccc1 (stereo not shown) | -33% |
| CC(=O)c1cc(F)c(N2CCN(C(=O)COc3ccc(F)cc3)CC2)cc1C | -76.3% |
| CC(=O)N1CCN(CC(=O)Nc2ccc([N+](=O)[O-])cc2Br)CC1 | -75.3% |
| CCCN(CC(=O)Nc1ccccc1C)C(=O)c1ccc(N2CCOCC2)c([N+](=O)[O-])c1 | -70.3% |
| COc1cc(-c2noc(C)c2/C=C/c2cccc([N+](=O)[O-])c2)cc(OC)c1OC | -2.59% |
| CC(C)c1ccc(NC(=O)C(c2ccccc2)N2CCOCC2)cc1 (stereo not shown) | -12.2% |
| Cc1cc(NC(=O)Cn2nnc3sc4c(c3c2=O)CCCC4)no1 | 9.97% |
| Cc1ccc(NC(=O)N2CCCCC2)cc1NC(=O)N1CCCCC1 | 16.5% |
| CCOc1ccccc1OCCC(=O)OCC(=O)Nc1c(C)nn(-c2ccccc2)c1C | 1.41% |
| CCSC(C)CC1C/C(=N/O)c2c(C)noc2C1 (stereo not shown) | -63.4% |
| O=C(NC(NC1CCS(=O)(=O)C1)C(Cl)(Cl)Cl)c1cccc(Cl)c1 (stereo not shown) | -7.37% |
| O=C(O)CCCNC(=O)/C=C/c1ccco1 | 12.5% |
| Cc1ccc(CC(=O)Nc2cccc([N+](=O)[O-])c2)cc1 | 15.8% |
| O=S(=O)(Nc1nc2ccccc2nc1Nc1ccc2c(c1)OCO2)c1ccc(F)cc1 | 24.5% |
| CCOc1ccccc1OCCCC(=O)N(CC)CC(=O)Nc1c(F)cccc1F | -1.78% |
| O=C(CCC(=O)c1ccccc1)NCc1cccc(C(F)(F)F)c1 | 4.89% |
| CC(Cc1ccccc1Sc1ccccc1)N(C)C.O=C(O)/C=C\C(=O)O (stereo not shown) | -69.5% |
| N#C/C(=C/c1cc[nH]c1)C(N)=S | 14.2% |
| COC(=O)c1sc(SC)c2c1CC(C)(C)C/C2=N/O | 10.6% |
| Cc1ccc2[nH]c3c(c2c1)CN(C(=O)CN1CCN(C(=O)c2ccco2)CC1)CC3 | -5.97% |
| O=S(=O)(NCc1ccccc1)c1ccc(Cl)c(S(=O)(=O)NCc2ccccc2)c1 | -33% |
| O=C(Cn1c(SCC(=O)NC2CCCC2)nnc1-c1ccncc1)Nc1ccc2c(c1)OCO2 | -11.7% |
| O=C(NCc1cccc(Cl)c1)C1=CC=CN2CCS(=O)(=O)N=C12 | -5.54% |
| COc1ccc(CNCC(O)(c2ccccc2)c2ccc(F)cc2)cc1OC (stereo not shown) | -61.2% |

| SMILES | hERG current change (%, negative = inhibition) at 10uM |
| --- | --- |
| COc1ccc(-n2c(Cc3cccn3C)nnc2SCC(=O)Nc2ccccc2OC)cc1 | -38.5% |
| COc1ccc(-c2nnc(SC(C(=O)c3c[nH]c4ccccc34)c3ccccc3)n2N)cc1OC (stereo not shown) | 2.03% |
| N#C/C(=C\c1cn(Cc2ccccc2)c2ccccc12)C(=O)NCc1ccco1 | 12.5% |
| COc1ccc(Nc2nccc(OC)c2C#N)cc1 | -38.8% |
| CCCCOc1ccc(CN(CCO)CCO)cc1[N+](=O)[O-].Cl | -22% |
| CCc1ccccc1SCc1noc(C(=O)NCC2CCCO2)c1C(=O)O (stereo not shown) | 2.36% |
| Cc1ccc(OCC(O)CN2CCN(Cc3ccc4c(c3)OCO4)CC2)c(C)c1.Cl (stereo not shown) | -57.1% |
| COCCNC(=O)C1CC(c2cccc([N+](=O)[O-])c2)=NO1 (stereo not shown) | 15.8% |
| O=C(Cn1cnc2ccccc2c1=O)Nc1nnc(SCc2ccc(Cl)cc2)s1 | 10.9% |
| COc1ccc(CCN(C)Cc2ccc(C(=O)Nc3ccccc3)cc2)cc1OC | -67.3% |
| COc1ccccc1CNc1ncc(-c2ccc(F)cc2)n1C.O=C(O)C(=O)O | -62% |
| COCCCNC(=O)c1cc(C(=O)c2ccccc2Br)c[nH]1 | 15.1% |
| CCCn1c(N2CCN(Cc3ccc(Cl)cc3)CC2)nc2ccccc21.Cl | -69.8% |
| O=C(NCCCNC(=O)c1cnccn1)c1cccc(Cl)c1 | -5.72% |
| Oc1ccc(N2CCN(c3ncnc4sc5c(c34)CCC5)CC2)cc1 | -7.35% |
| Cc1cc2cc(CN(CCN(C)C)C(=S)NCc3ccco3)c(=O)[nH]c2cc1C | -43.8% |
| C/C=C(\C)C(=O)NCCN1C2=NC[C@H](Cc3ccc(O)cc3)N2C[C@H]1Cc1ccc(O)cc1 | 16.5% |
| COc1ccc(/C=N/NC(=O)C(=O)Nc2ccccn2)cc1OC | -27.2% |
| COc1ccccc1C(=O)NC(C)c1ccc(-n2ccnc2)cc1 (stereo not shown) | -52.6% |
| COCCNC(=S)NC1CC2CCCC(C1)N2Cc1cccs1 (stereo not shown) | -26.7% |
| Cc1ccc(Nc2ccc3nonc3c2[N+](=O)[O-])cc1 | 2.88% |
| O=C(Cn1ncc(N2CCCC2)c(Br)c1=O)c1ccc(Cl)cc1 | -23.1% |

From PMC4336329 (PLoS ONE, 2015)
